The values that follow come from ChEMBL document CHEMBL3433997, “St. Jude Leishmania screening dataset” (2016).

Holding throughout (format): functional
Assay [1] addresses Solute carrier family 2, facilitated glucose transporter member 1 (Homo sapiens) (UniProt P11166). The experiment in a line: ST_JUDE_LEISH: Cytotoxicity at 2uM final concentration against transgenic Leishmania Mexicana promastigotes LmGLUT1 that are glucose transport deficient and complemented with the human glucose transporter GLUT1. Activity is measured by DNA content using SYBR green in vitro.

The target of assay [2] is Hexose transporter 1 (Plasmodium falciparum) (UniProt O97467). The experiment in a line: ST_JUDE_LEISH: Cytotoxicity at 2uM final concentration against transgenic Leishmania Mexicana promastigotes LmPfHT that are glucose transport deficient and complemented with the Plasmodium falciparum hexose transporter. Activity is measured by DNA content using SYBR green in vitro.

In assay [3] the target is Glucose transporter (Leishmania mexicana) (UniProt O61059). The experiment in a line: ST_JUDE_LEISH: Cytotoxicity at 2uM final concentration against transgenic Leishmania Mexicana promastigotes LmGT2 that are glucose transport deficient and complemented with the L. Mexicana glucose transporter 2. Activity is measured by DNA content using SYBR green in vitro.

Solute carrier family 2, facilitated glucose transporter member 1 (Homo sapiens), sequence (P11166 whole entry): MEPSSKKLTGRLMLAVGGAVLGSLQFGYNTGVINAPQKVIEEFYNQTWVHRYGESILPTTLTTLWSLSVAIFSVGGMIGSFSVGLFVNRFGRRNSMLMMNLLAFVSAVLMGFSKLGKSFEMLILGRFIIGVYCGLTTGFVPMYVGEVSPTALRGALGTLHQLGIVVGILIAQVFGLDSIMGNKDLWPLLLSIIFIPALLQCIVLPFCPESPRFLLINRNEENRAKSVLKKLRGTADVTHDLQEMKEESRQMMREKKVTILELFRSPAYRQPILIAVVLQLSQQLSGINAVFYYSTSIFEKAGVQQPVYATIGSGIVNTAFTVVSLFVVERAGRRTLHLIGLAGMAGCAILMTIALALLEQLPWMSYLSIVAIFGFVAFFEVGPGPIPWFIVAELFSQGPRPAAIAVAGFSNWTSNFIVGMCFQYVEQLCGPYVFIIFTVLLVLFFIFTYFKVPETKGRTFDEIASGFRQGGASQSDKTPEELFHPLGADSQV

Take `Cc1cccc(CN2CCC(C(=O)Nc3ccc(-c4nc5ccccc5[nH]4)cc3)CC2)n1`: the inhibition in assay [1] was 2.6%; in assay [2], 2.69%; in assay [3], 3.71%.
For `COc1ccc(CNCc2ccc(-c3cccc(-c4nc5ccccc5[nH]4)c3)cc2)cc1`, the inhibition in assay [1] was determined as 5.98%; in assay [2] it was 6.56%; in assay [3], 2.14%.
Consider `Cc1cc(N[C@@H](Cc2ccccc2)C(=O)NC2CCCC2)nc(NCCCOC(C)C)n1`, for which the values for the inhibition in assay [1], in assay [2] and in assay [3] were 7.62%, 3.46% and 0.61%, respectively.
For `Cc1cc2c3c(N)nc(N)nc3ccc2n1C` the same measures were 6.53%, 10.4% and 5.15%.
As to `CNC(=O)Cc1ccc(C(=O)Nc2cccc(-c3cccc(-c4nc5cc(C(F)(F)F)ccc5[nH]4)c3)c2)cc1`, the inhibition in assay [1] was -0.26%; in assay [2], 0.81%; in assay [3], -0.97%.
For `CCC(CC)OC(=O)C(C)c1cccc(C(=O)c2ccccc2)c1` (stereo not drawn) the same measures were 2.22%, -0.21% and 1.64%.
With `CCN(CC)C(C)(C)CN(Cc1ccc(-c2ccc(C(F)(F)F)cc2)cc1)C(=O)Cn1c(CCc2cccc(F)c2F)nc(=O)c2ccccc21`, the inhibition in assay [1] stood at 6.6%; in assay [2], 5.18%; in assay [3], 5.98%.
For `O=C(/C=C/c1ccc(Cl)c(Cl)c1)N1CCC(CN2CCC(Cc3nc4ccccc4[nH]3)CC2)CC1` the same measures were 1.43%, 1.29% and 3.16%.
Turning to `CC(C)(C)c1nn(-c2ccccc2)c2[nH]c(=O)c(CNCCc3ccccc3)cc12`, the inhibition in assay [1] is 0.22%; in assay [2] it was -1.47%; in assay [3] it was -1.89%.
As for `O=C(N[C@H]1CCN(CCc2ccc(O[C@H]3CCNC3)c(F)c2)C1)c1ccc(Cl)c(Cl)c1`, the values for the inhibition in assay [1], in assay [2] and in assay [3] were 8.17%, 9.6% and 9.34%, respectively.
As for `C(=N\Nc1nccc2sc(-c3cccnc3)cc12)/c1cccnc1`, the inhibition in assay [1] stood at 2.11%; in assay [2] it was 1.38%; in assay [3], 1.05%.
On to `CCOC(=O)c1cccc(NC(=N)Nc2nc(C)cc(NCCc3ccccc3)n2)c1`, for which the inhibition in assay [1] was found to be 7.04%; in assay [2] it was 7.16%; in assay [3] it was 5.39%.
As for `CC1(C)N=C(N)N=C(N)N1c1ccc(Oc2ccc(Cl)cc2)c(Cl)c1`, the results for the inhibition in assay [1], in assay [2] and in assay [3] were 0.34%, -1.08% and 2.05%, respectively.
With `CCN(CC)/C(=N/C(=N)Nc1ccc(Cl)cc1)NCCCCCCCCN/C(=N\C(=N)Nc1ccc(Cl)cc1)N(CC)CC`, the results for the inhibition in assay [1], in assay [2] and in assay [3] were 0.33%, -0.74% and -0.07%, respectively.
On to `CCn1c(-c2nonc2N)nc2c(-c3ccc(CO)o3)ncc(OCCCN)c21`, for which the inhibition is 6.54% in assay [1], 3.21% in assay [2] and 5.17% in assay [3].
Turning to `CCN1CCC(N(Cc2ccc(-c3ccc(C(F)(F)F)cc3)cc2)C(=O)Cn2c(CCc3cccc(F)c3F)cc(=O)c3ccccc32)CC1`, the inhibition is -0.63% in assay [1], -0.01% in assay [2] and -2.06% in assay [3].
As to `CCc1c(C(=O)NC2CCC(N3CCC(c4ccccc4C)CC3)CC2)[nH]c2ccc(Br)cc12` (stereo not drawn), the inhibition in assay [1] came out at 5.69%; in assay [2], 5.55%; in assay [3], 3.97%.
For the compound `O=C(/C=C/c1ccc(Cl)c(Cl)c1)NCCCCCN1CCCN(C(=O)Nc2ccc(C(F)(F)F)cc2)CC1`, the inhibition in assay [1] was found to be 2.96%; in assay [2], 2.53%; in assay [3], 5.5%.
In the case of `N#Cc1ccc2c(c1)CN(CCC1CCC(NC(=O)c3cc4cc(OC(F)(F)F)ccc4[nH]3)CC1)CC2` (stereo not drawn), the values for the inhibition in assay [1], in assay [2] and in assay [3] were 3.11%, 2.72% and 0.85%, respectively.
For `COc1cccc(CN2CCCN(Cc3cccc(NC(=O)c4ccc(-c5ccccc5)cc4)c3)CC2)c1`, the figures for the inhibition in assay [1], in assay [2] and in assay [3] were 0.95%, 0.27% and -6.64%, respectively.
Take `Cc1cc(N2CCCC2)nc(Nc2ccc(NC(=O)C3CCCC3)cc2)n1`: the inhibition in assay [1] was -0.76%; in assay [2], 1.16%; in assay [3], 0.83%.
For `O=C(Nc1cccc(-c2ccc(-c3nc4cc(F)ccc4[nH]3)cc2)c1)c1ccoc1` the same measures were 1.01%, 1.14% and -0.42%.
As to `Oc1ccc(-c2cc(COc3ccccc3C(F)(F)F)c(C3=CCNCC3)cc2COc2ccccc2C(F)(F)F)cc1`, the inhibition in assay [1] is 2.69%; in assay [2] it was 2.67%; in assay [3] it was -0.12%.
Turning to `Cc1cccc2nc(-c3ccc(-c4cccc(CN5CCC(C(N)=O)CC5)c4)cc3)[nH]c12`, the inhibition in assay [1] was 0.21%; in assay [2], -0.52%; in assay [3], -1.72%.
Regarding `O=S(=O)(NCCN1CCCC1)c1cccc(-c2cccc(CNCc3ccsc3)c2)c1`, the values for the inhibition in assay [1], in assay [2] and in assay [3] were -0.74%, -0.16% and 1.71%, respectively.
Taken in the same sequence, the figures for `CCCNCc1ccc(-c2ccc(CN(C(=O)c3nn(-c4ccccc4)nc3C)C(C)CN(C)C)cc2)nc1` (stereo not drawn) were 1.37%, 0.07% and 6.31%.
For the compound `Cc1cccc2nc(-c3cccc(-c4cccc(NC(=O)c5ccc(C(N)=O)cc5)c4)c3)[nH]c12`, the inhibition in assay [1] is 0.33%; in assay [2] it was 1.11%; in assay [3], 1.3%.
For `O=S(=O)(Nc1cccc(CCN2CCC(N3CCCCC3)CC2)c1)c1cccc2cccnc12`, the inhibition in assay [1] is 0.25%; in assay [2], 0.35%; in assay [3], -2.07%.
Take `Cc1cc(NC(=O)c2ccco2)ccc1OC1CCN(Cc2ccc(C#N)cc2)CC1`: the inhibition in assay [1] is 1.63%; in assay [2], 1.09%; in assay [3], 1.11%.
Consider `COc1cccc(C(=O)NC(C=Cc2ccccc2)c2cc(Cl)c3cccnc3c2O)c1` (stereo not drawn), for which the figures for the inhibition in assay [1], in assay [2] and in assay [3] were 2.89%, 2.04% and 2%, respectively.
On to `CCNc1cc(C(=O)N[C@@H](Cc2ccc(F)c(F)c2)[C@H](O)CNC2CCCCC2)cc(N2CCCCS2(=O)=O)c1`, for which the inhibition in assay [1] is 1.98%; in assay [2], 0.24%; in assay [3] it was 0.91%.

A word on the inhibition: it is the change of the read-out against control, counted positive when it falls.
